In PubChem BioAssay (NCATS) one finds Potency and outcome data, which are given here for six compounds.

A short description of assay [1]: U-118MG Cancer Cell Toxicity qHTS against the NCATS CANVASS Library (AID 1347351). Also: potency is read from the fitted curve at half-maximal effect. The essentials:
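Viability read-out: CellTiter-Glo luminescence after 72 h compound exposure at 37 °C/5% CO2. Cells plated at 1000/well, 4 h pre-incubation; 11-point titration. Bortezomib served as control.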
A general note: Quantitative high-throughput screening tests each substance at several concentrations.

Assay [2] is described as follows: HPAF-II 24hr Apoptosis Induction qHTS against the NCATS CANVASS Library (AID 1347356). An outline of the steps:
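Luminescent caspase-3/7 signal (DEVD substrate, Caspase-Glo) served as read-out, taken 15 min after reagent addition to HPAF-II cells exposed 24 h to compounds.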

Assay [3] can be described thus: HEK293 18hr Apoptosis Induction qHTS against the NCATS CANVASS Library (AID 1347357). The essentials:
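Caspase-3/7 luminescence (DEVD substrate, Caspase-Glo) after 18 h compound exposure of HEK293 cells, 500 cells/well; 11-point series; doxorubicin titration as control.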

The nature of assay [4]: HPAF-II 18hr Apoptosis Induction qHTS against the NCATS CANVASS Library (AID 1347360). An outline of the steps: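 Caspase-Glo 3/7 luminescence (DEVD substrate) after 15 min RT; HPAF-II, 500 cells/well, 18 h compound exposure at 37 degrees C, qHTS series; doxorubicin control 0.1nM - 4uM.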
Assay [5] in a line: HEK293 12hr Apoptosis Induction qHTS against the NCATS CANVASS Library (AID 1347361). The essentials:
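500 HEK293 cells/well; cpds pin-transferred, 11-pt conc series; 12 h, 37 degrees C/5% CO2; Caspase-Glo 3/7 added, 15 min RT dark; luminescence.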

The subject of assay [6] is NAD(P)H diaphorase (Clostridium kluyveri). The assay is described as follows: Diaphorse counterscreen qHTS: Assay Interference Panel against the NCATS CANVASS Library (AID 1347362). The essentials: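 Clostridium kluyveri diaphorase in PBS with 0.01% Tween-20 was preincubated 15 min at room temperature in the dark with compounds (11-point series). Resorufin fluorescence (ex 525/20, em 598/25) was read 5 min after adding resazurin/NADH.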

Assay [7] can be described thus: KB-3-1 Cancer Cell Toxicity qHTS against the NCATS CANVASS Library (AID 1347366). Also: nearly all actives have a fitted effect of over 75% in size. Also: potency is read from the fitted curve at half-maximal effect. An outline of the steps: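 500 KB-3-1 cells/well; compounds pin-transferred, 11-pnt series; 72 hr, 37C/5% CO2; CellTiter-Glo, 10 min RT; luminescence read-out.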
Assay [8] is described as follows: qHTS for ATAD5 Antagonist screened against the NCATS CANVASS Library (AID 1347370). Also: nearly all actives have a fitted effect of over 65% in size. Also: potency is read from the fitted curve at half-maximal effect. The essentials:
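HEK293T cells with stably integrated ATAD5-luciferase reporter, 2000/well, 5 h attachment; compounds plus 10 µM 5-fluorouridine, 16 h at 37 °C. Luciferase luminescence read, with CellTiter-Fluor viability read first.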

Assay [9] can be described thus: J3T Cancer Cell Toxicity qHTS against the NCATS CANVASS Library (AID 1347371). Also: potency is read from the fitted curve at half-maximal effect. An outline of the steps: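 Cells plated at 500 per well, compounds pin-transferred, plates incubated 72 hr at 37C, then CellTiterGlo added and luminescence read to measure ATP content.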
Assay [10] deals with Nuclear receptor subfamily 1 group I member 3 (Homo sapiens) (UniProt Q14994). The assay is described as follows: qHTS for Constitutive Androstane Receptor (CAR) Antagonist screened against the NCATS CANVASS Library (AID 1347372). Also: potency is read from the fitted curve at half-maximal effect. An outline of the steps:
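HepG2 cells stably carrying hCAR and a CYP2B6-2.2kb luciferase reporter were exposed to compounds plus 50 nM CITCO for 24hr at 37C. CAR activity was read by ONE-Glo luminescence, with viability measured first by CellTiter-Fluor.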

Assay [11] has the same target. The assay is described as follows: qHTS for Constitutive Androstane Receptor (CAR) Agonist screened against the NCATS CANVASS Library (AID 1347373).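 Also: every well also contained 1.5 µM PK11195 alongside the test compound.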 An outline of the steps:
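HepG2-hCAR-CYP2B6 cells, 2500/well, attached 4hr; cpd + PK11195 1.5uM final; 24hr 37C 5% CO2. CellTiter-Fluor viability read, then ONE-Glo luminescence for CAR activation.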

Assay [12] is described as follows: 10-beta competent E. coli microbial cell viability qHTS against the NCATS CANVASS Library (AID 1347376). Also: series mostly up to about 46 µM. The essentials: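 E. coli 10-beta, 0.2 OD; cpds 11-pt; o/n 37C, 5% CO2; BacTiter-Glo 20 min RT; luminescence (ATP) = viable cells. Daunomycin ctrl.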
A short description of assay [13]: Cytotoxicity qHTS for assessment of Hepg2 cells membrane integrity screened against the NCATS CANVASS Library (AID 1347387). The essentials: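 qHTS, 11-pt conc. series, 0.59 nM - 46 uM final; HepG2 2000 cells/well, overnight attachment; 5 hr compound exposure 37C/5% CO2; CytoTox-ONE, 10 min RT; fluorescence ex560/em590 = LDH from damaged membranes.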
Assay [14] is described as follows: Secretion counterscreen for inhibitors of the SERCaMP assay screened against the NCATS CANVASS Library (AID 1347390).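 Also: light from luciferase secreted into medium read as a measure of general secretion; series mostly up to about 77 µM.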 The essentials:
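Luminescence from constitutively secreted GLuc in SH-SY5Y-GLuc STOP cells, read after coelenterazine addition, served as read-out. Compounds tested 0.001 - 77 uM for 20 h at 37C; Brefeldin A as positive control.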
Background: A counterscreen serves to expose hits that act by an unwanted route or on another target.

Assay [15] can be described thus: Vero-766 cells viability qHTS against the NCATS CANVASS Library: Counterscreen for Zika virus inhibition assay (AID 1347394). Also: nearly all actives have a fitted effect of over 60% in size. Also: potency is read from the fitted curve at half-maximal effect. The essentials: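 CellTiter-Glo luminescence, lower signal indicating cytotoxicity. Vero 766 cells without Zika virus, 1000 cells/well, plated overnight, then treated 72 h at 37C across an 11-point series.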
Assay [16] in a line: Viability qHTS for inhibitors of the SERCaMP assay screened against the NCATS CANVASS Library (AID 1347400). Also: nearly all actives have a fitted effect of over 70% in size. Also: potency is read from the fitted curve at half-maximal effect. The essentials:
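SH-SY5Y SERCaMP MJH297 cells, 1000/well; 4 h settle, 37C/5% CO2; pin-transferred cpds; 48 h; CellTiter-Glo lum. Pos ctrl bortezomib 0.0001 - 4.6 uM.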

The nature of assay [17]: Redox Reaction Profiling qHTS: Assay Interference Panel against the NCATS CANVASS Library (AID 1347401). The essentials:
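Resazurin (5 uM) conversion to resorufin measured with 200 uM DTT in 50 mM HEPES pH 7.3, 50 mM NaCl. Compounds tested in 11-point qHTS series. Fluorescence (ex 525/em 598 nm) read before and after 15 min dark incubation.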

The nature of assay [18]: qHTS for H2AX Agonists against the NCATS CANVASS Library (AID 1347378). An outline of the steps:
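TR-FRET readout (ex 320 nm, em 665/620 nm ratio) of phospho-H2AX (S139) in CHO-K1 lysates. Cells treated 3 hr at 37C with compound titration, 0.76% DMSO; lysis 30 min, antibody detection 24 hr at RT.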

The nature of assay [19]: qHTS for Inflammasome Signaling Inhibitors: IL-1-beta AlphaLISA screen against the NCATS CANVASS Library (AID 1347379).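 Also: human THP-1 cells primed with LPS then triggered with ATP.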 The essentials:
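THP-1 cells pretreated 1 hr with compound (up to 57.5 uM final), then stimulated with LPS (250 ng/mL final) and ATP (1.25 mM final). Secreted IL-1B measured by AlphaLISA after 16 hr; glyburide as positive control.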

A short description of assay [20]: MCF7 Cancer Cell Toxicity qHTS against the NCATS CANVASS Library (AID 1347369). Also: series mostly up to about 46 µM. The essentials:
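Luminescent ATP signal (CellTiterGlo) served as the cytotoxicity read-out after MCF7 breast cancer cells had been incubated 72 hr at 37C with natural products in an 11-point titration.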

Inconclusive results are not listed. A number with no mark means an inactive call. Activity calls are given as the source filed them. Calls follow the shape of the dose curve; as a rule, active = well fitted curve in the direction sought with a large enough effect; inconclusive = small, poorly fitted or top-dose-only effect, or another doubt; inactive = no such curve, though single readings can be large; an effect the other way counts as inactive or inconclusive.

Nuclear receptor subfamily 1 group I member 3 (Homo sapiens), sequence (Q14994 whole entry, looked up): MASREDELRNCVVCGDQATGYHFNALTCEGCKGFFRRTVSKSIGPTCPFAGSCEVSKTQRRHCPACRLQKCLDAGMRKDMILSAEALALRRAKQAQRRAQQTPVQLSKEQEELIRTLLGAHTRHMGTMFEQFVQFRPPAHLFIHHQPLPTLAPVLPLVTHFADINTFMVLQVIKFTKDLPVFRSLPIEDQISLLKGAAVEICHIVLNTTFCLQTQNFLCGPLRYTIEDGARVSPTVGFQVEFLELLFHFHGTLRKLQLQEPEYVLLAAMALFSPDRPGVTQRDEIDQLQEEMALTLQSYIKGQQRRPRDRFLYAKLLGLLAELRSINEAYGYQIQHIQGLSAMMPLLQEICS

Take `CCC(=O)CCCCC[C@@H]1NC(=O)[C@H]2CCCCN2C(=O)[C@H](C(C)C)NC(=O)[C@H](Cc2cn(OC)c3ccccc23)NC1=O`: the Potency in assay [1] was 3.75 µM (active); in assay [7] it was 7.43 µM (active); in [9], 11.8 µM (active); in assay [10], 11.7 µM (active); in assay [15], 5.88 µM (active); in assay [16], 15.2 µM (active). Further, the result in assay [2], in assay [5], in [12] and in assay [13] was inactive. The Potency entry in [3], in assay [4], in assay [6], in assay [8], in [11] and in assay [14] was “inactive” each time. The Potency result in [17] was “inactive”.

In the case of `COc1cc(O)c(C(=O)[C@@H]2[C@H](CC=C(C)C)C(C)=CC[C@H]2c2ccccc2)c(O)c1`, the Potency in assay [1] is 7.49 µM (active); in assay [7], 20.9 µM (active); in assay [10], 33.1 µM (active); in assay [15], 23.4 µM (active). Besides, the result in [5], in assay [12] and in [13] was inactive. In addition, the Potency entry in assay [6], in assay [8], in [9], in assay [11], in assay [18] and in assay [17] was “inactive” throughout.

Turning to `COc1ccc2[nH]c3c(c2c1)CCN1C[C@H]2C[C@@H](OC(=O)c4cc(OC)c(OC)c(OC)c4)[C@H](OC)[C@@H](OC)[C@H]2C[C@H]31`, the compound was called inactive in assay [2], in [5], in assay [12] and in assay [13]. In addition, the Potency entry in [3], in assay [4], in [9], in [10], in assay [18] and in assay [19] was “inactive” throughout. Also, the Potency result in [15], in [16] and in assay [17] was “inactive” each time. Moreover, in assay [8], the Potency is 6.6 µM (active).

With `C/C1=C/[C@@H](C)[C@H](O)[C@@H](O)/C=C/CC/C=C/C(=O)O[C@@H]1[C@H](C)C(=O)CCCC1CC(=O)NC(=O)C1`, the Potency result in assay [1], in assay [3], in assay [4], in [6], in assay [7] and in assay [20] was “inactive” each time. In addition, the Potency result in assay [8], in [9], in [10], in assay [11], in assay [18] and in [19] was “inactive” in each case. Moreover, the Potency entry in [14], in assay [15], in [16] and in [17] was “inactive” in each case. Further, the compound was classed as inactive in assay [2], in assay [5], in assay [12] and in assay [13].

`C=CC(CCCCC)C1C(=O)NC(=O)C1C(=O)C1C(/C=C/C)C=CC2CC(C(=O)O)CC(C)C21` (stereo not given): the results for the Potency in assay [1] and in assay [15] were 21.1 µM (active) and 23.4 µM (active), respectively. In addition, the compound was classed as inactive in [2], in [5], in [12] and in assay [13]. Further, the Potency result in assay [3], in [4], in assay [7], in assay [20], in assay [8] and in assay [9] was “inactive” throughout. Also, the Potency result in assay [10], in assay [11], in [14], in [16] and in [17] was “inactive” each time.

`C[C@]12CCC[C@](C)(C(=O)O)[C@@H]1CC[C@@]1(C)c3cocc3CC[C@H]21`: the Potency entry in assay [1], in assay [3], in assay [4], in assay [6], in assay [7] and in assay [8] was “inactive” throughout. In addition, the Potency entry in [9], in [10], in [11], in assay [18], in assay [19] and in assay [14] was “inactive” throughout. Besides, the Potency result in [15], in [16] and in assay [17] was “inactive” in each case. Moreover, the outcome in [2], in assay [5], in [12] and in [13] was inactive.
